# Results filed as inconclusive are left out. Calls of active or inactive are those of the source.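 How the source made its calls, unless noted: active means normalized viability below 100% at a tested concentration; inactive means the rest.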
# How the values were obtained:
# [1] = viability loss in pontine glioma line – cell-based, SU-DIPG-XVII, MIPE5.0, CellTiter-Glo, qHTS, dose response (AID 1347060; cut-off not given, nearly all actives have AC50 up to about 26 µM;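 further: cells exposed to compound for 48 hours before viability readout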); details: CellTiter-Glo ATP luminescence
# [2] = viability loss in pontine glioma line – cell-based, SU-DIPG-XIII, MIPE4.0, CellTiter-Glo, qHTS, dose response (AID 1347061; cut-off not given, nearly all actives have AC50 up to about 37 µM;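 further: cells exposed to compound for 48 hours before readout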); details: CellTiter-Glo ATP luminescence
# [3] = viability loss in pontine glioma line – cell-based, JHH-DIPG-1, MIPE4.0, CellTiter-Glo, qHTS, dose response (AID 1347062; cut-off not given, nearly all actives have AC50 up to about 27 µM;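 further: cells exposed to compound for two days before readout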); details: JHH-DIPG-1 viability, CellTiter-Glo ATP luminescence
# [4] = viability loss in pontine glioma line – cell-based, SU-DIPG-IV, MIPE4.0, CellTiter-Glo, qHTS, dose response (AID 1347063; cut-off not given, nearly all actives have AC50 up to about 30 µM;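 further: compound exposure lasted 48 hours before the viability readout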); details: CellTiter-Glo ATP luminescence
# [5] = viability loss in pontine glioma line – cell-based, SU-DIPG-XIII, MIPE5.0, CellTiter-Glo, qHTS, dose response (AID 1347064; cut-off not given, nearly all actives have AC50 up to about 23 µM;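 further: cells exposed to compound for 48 hours before the viability read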); details: CellTiter-Glo ATP luminescence
# [6] = viability loss in pontine glioma line – cell-based, SU-DIPG-XXV, MIPE5.0, CellTiter-Glo, qHTS, dose response (AID 1347065; cut-off not given, nearly all actives have AC50 up to about 26 µM;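 further: cells exposed to compound for 48 hours before ATP readout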); details: CellTiter-Glo ATP luminescence
# [7] = growth inhibition of DIPG cells – cell-based, MIPE4.0 library, CellTiter-Glo luminescence, qHTS (AID 1347066; cut-off not given, nearly all actives have AC50 up to about 30 µM;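 further: cells exposed to compound for 48 hours before readout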); details: SU-DIPG-VI viability, CellTiter-Glo ATP luminescence
# [8] = JHH-DIPG-1 glioma cell viability, MIPE5.0 library, CellTiter-Glo luminescence, qHTS (AID 1347067; cut-off not given, nearly all actives have AC50 up to about 26 µM;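 further: cells exposed to compound for 48 hours before readout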); details: JHH-DIPG-1 glioma viability, CellTiter-Glo ATP luminescence
# [9] = compounds altering HSF1 focus formation in cells – imaging, Selleck Cancer Library (AID 1347162; in the data active means plate-normalised HSF1 focus index below about 0.46); details: human cells, HSF1 nuclear foci imaging, at 10 µM; SSMD: measured here: HSF1 foci SSMD mean; cell count: measured here: cell number; plate-normalised HSF1 focus index: stronger effect = lower value
# [10] = drug combination growth inhibition, ovarian cancer – cell-based, oncology-focused library, rucaparib conditional, profiling panel (AID 1508598); details: patient-derived ovarian cancer cells, CellTiter-Glo viability, 144 h, stronger effect = lower value
# [11] = growth inhibition, single agent or in combination, cell-based, chromothripsis tumors, cisplatin or BGB combos (AID 1671449; in the data active means inhibition above about 80%;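 further: cells exposed for 96 hours; 0% = vehicle DMSO and 100% = killing by high DMSO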); details: LFS_MB_P medulloblastoma cells
# [12] = growth inhibition, single agent and combos, cell-based, chromothripsis tumors, cisplatin or BGB combos (AID 1671450; in the data active means inhibition above about 80%;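 further: cells exposed to compound for four days; 0% = vehicle DMSO and 100% = cell killing by high DMSO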); details: HDN33 neuroblastoma cells, stronger effect = higher value
# [13] = growth inhibition, single agents and combos, ICB984, cell-based, cisplatin or BGB combos, synergistic combos for chromothripsis tumors (AID 1671451; call rule not given here;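 further: cells exposed for 96 hours before readout; 0% = vehicle DMSO and 100% = killing by high DMSO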); details: ICB984 medulloblastoma cells, drug combinations, stronger effect = higher value
# [14] = growth inhibition, single agents and combos, HTB85, cell-based, BGB or cisplatin IC20 combos, synergistic combos for chromothripsis tumors (AID 1671453; in the data active means inhibition above about 80%;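 further: cells exposed for 96 hours before readout; 0% = vehicle DMSO and 100% = high DMSO killing control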); details: HTB85 osteosarcoma cells, drug combinations, stronger effect = higher value
# [15] = growth inhibition, MDA-MB-436, cell-based, BGB or cisplatin combos, synergistic combos for chromothripsis tumors (AID 1671458; call rule not given here;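 further: cells exposed for 96 hours; 0% = vehicle DMSO and 100% = killing by high DMSO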); details: MDA-MB-436 breast carcinoma growth inhibition, drug combinations, stronger effect = higher value
# [16] = BT084 cell growth, single and combined drugs, ICGC_MB145, cisplatin and BGB IC40 combos (AID 1671461; in the data active means inhibition above about 80%;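 further: cells exposed to drugs for 96 hours; 0% = vehicle DMSO and 100% = high DMSO full killing control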); details: BT084 medulloblastoma cells, drug combinations, stronger effect = higher value
# [17] = RCMB18 cell growth, single agent and combined, cisplatin and BGB IC40 combos (AID 1671462; in the data active means inhibition above about 80%;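 further: cells exposed to compound for four days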); details: RCMB18 medulloblastoma cells, stronger effect = higher value
smiles,measurement,setting,value
O=C(/C=C/c1cccc(S(=O)(=O)Nc2ccccc2)c1)NO,AC50,[1],2.09 µM (active)
same,AC50,[2],15.2 µM (active)
same,AC50,[3],7.62 µM (active)
same,AC50,[4],3.4 µM (active)
same,AC50,[5],0.661 µM (active)
same,AC50,[6],0.742 µM (active)
same,AC50,[7],3.82 µM (active)
same,AC50,[8],0.742 µM (active)
same,SSMD,[9],-3.23
same,cell count,[9],7740
same,plate-normalised HSF1 focus index,[9],0.885 (inactive)
same,viability,"[10]; at 0.000305 µM, OCI-C5x cells, with rucaparib 10 µM, 100% = cells with rucaparib alone",104% (inactive)
same,viability,"[10]; at 0.000305 µM, OCI-C5x cells, without rucaparib",114% (inactive)
same,viability,"[10]; at 0.000305 µM, OCI-P5x cells, with rucaparib 20 µM, 100% = cells with rucaparib alone",106% (inactive)
same,viability,"[10]; at 0.000305 µM, OCI-P5x cells, without rucaparib",94% (active)
same,viability,"[10]; at 0.00122 µM, OCI-C5x cells, with rucaparib 10 µM, 100% = cells with rucaparib alone",98.8% (active)
same,viability,"[10]; at 0.00122 µM, OCI-C5x cells, without rucaparib",117% (inactive)
same,viability,"[10]; at 0.00122 µM, OCI-P5x cells, with rucaparib 20 µM, 100% = cells with rucaparib alone",113% (inactive)
same,viability,"[10]; at 0.00122 µM, OCI-P5x cells, without rucaparib",100% (inactive)
same,viability,"[10]; at 0.00488 µM, OCI-C5x cells, with rucaparib 10 µM, 100% = cells with rucaparib alone",114% (inactive)
same,viability,"[10]; at 0.00488 µM, OCI-C5x cells, without rucaparib",117% (inactive)
same,viability,"[10]; at 0.00488 µM, OCI-P5x cells, with rucaparib 20 µM, 100% = cells with rucaparib alone",101% (inactive)
same,viability,"[10]; at 0.00488 µM, OCI-P5x cells, without rucaparib",95% (active)
same,viability,"[10]; at 0.0195 µM, OCI-C5x cells, with rucaparib 10 µM, 100% = cells with rucaparib alone",104% (inactive)
same,viability,"[10]; at 0.0195 µM, OCI-C5x cells, without rucaparib",119% (inactive)
same,viability,"[10]; at 0.0195 µM, OCI-P5x cells, with rucaparib 20 µM, 100% = cells with rucaparib alone",90.8% (active)
same,viability,"[10]; at 0.0195 µM, OCI-P5x cells, without rucaparib",88.4% (active)
same,viability,"[10]; at 0.0781 µM, OCI-C5x cells, with rucaparib 10 µM, 100% = cells with rucaparib alone",97.6% (active)
same,viability,"[10]; at 0.0781 µM, OCI-C5x cells, without rucaparib",112% (inactive)
same,viability,"[10]; at 0.0781 µM, OCI-P5x cells, with rucaparib 20 µM, 100% = cells with rucaparib alone",77.4% (active)
same,viability,"[10]; at 0.0781 µM, OCI-P5x cells, without rucaparib",75.3% (active)
same,viability,"[10]; at 0.313 µM, OCI-C5x cells, with rucaparib 10 µM, 100% = cells with rucaparib alone",77% (active)
same,viability,"[10]; at 0.313 µM, OCI-C5x cells, without rucaparib",75.9% (active)
same,viability,"[10]; at 0.313 µM, OCI-P5x cells, with rucaparib 20 µM, 100% = cells with rucaparib alone",43.7% (active)
same,viability,"[10]; at 0.313 µM, OCI-P5x cells, without rucaparib",63.5% (active)
same,viability,"[10]; at 1.25 µM, OCI-C5x cells, with rucaparib 10 µM, 100% = cells with rucaparib alone",12.7% (active)
same,viability,"[10]; at 1.25 µM, OCI-C5x cells, without rucaparib",12.1% (active)
same,viability,"[10]; at 1.25 µM, OCI-P5x cells, with rucaparib 20 µM, 100% = cells with rucaparib alone",17.8% (active)
same,viability,"[10]; at 1.25 µM, OCI-P5x cells, without rucaparib",35.8% (active)
same,viability,"[10]; at 5 µM, OCI-C5x cells, with rucaparib 10 µM, 100% = cells with rucaparib alone",5.06% (active)
same,viability,"[10]; at 5 µM, OCI-C5x cells, without rucaparib",5.35% (active)
same,viability,"[10]; at 5 µM, OCI-P5x cells, with rucaparib 20 µM, 100% = cells with rucaparib alone",2.89% (active)
same,viability,"[10]; at 5 µM, OCI-P5x cells, without rucaparib",3.18% (active)
same,inhibition,"[11]; at 0.5 µM, stronger effect = higher value",40.5% (inactive)
same,inhibition,"[11]; measured here: combination with BGB IC20, at 0.005 µM",-0.936%
same,inhibition,"[11]; measured here: combination with BGB IC40, at 0.005 µM",-11.3%
same,inhibition,"[11]; measured here: combination with BGB IC40, at 0.05 µM",-18.3%
same,inhibition,"[11]; measured here: combination with cisplatin, at 0.5 µM, stronger effect = higher value",101%
same,inhibition,"[11]; measured here: combination with cisplatin, at 5 µM, stronger effect = higher value",112%
same,inhibition,"[12]; BGB combo, at 5 µM",99.6%
same,inhibition,[12]; at 0.5 µM,28.3% (inactive)
same,inhibition,"[12]; cisplatin combo, at 5 µM",99.8%
same,inhibition,"[12]; measured here: with BGB IC20 combination, at 0.5 µM",17.9%
same,inhibition,"[12]; measured here: with cisplatin IC20 combination, at 0.5 µM",21.7%
same,inhibition,"[12]; single agent, at 5 µM",99.8%
same,inhibition,"[13]; BGB IC20 combo, at 0.005 µM",18.9%
same,inhibition,"[13]; BGB IC40 combo, at 0.005 µM",36.1%
same,inhibition,"[13]; BGB IC40 combo, at 0.05 µM",94.9%
same,inhibition,[13]; at 0.5 µM,-22.2% (inactive)
same,inhibition,"[13]; cisplatin combo, at 0.05 µM",94.8%
same,inhibition,"[13]; cisplatin combo, at 0.5 µM",-34.3%
same,inhibition,"[13]; cisplatin combo, at 5 µM",-34.9%
same,inhibition,"[13]; measured here: 5 uM single agent, at 5 µM",-35.3%
same,inhibition,[14]; at 0.5 µM,34.5% (inactive)
same,inhibition,"[14]; measured here: with BGB IC20, at 0.5 µM",8.9%
same,inhibition,"[14]; measured here: with BGB IC20, at 5 µM",99.2%
same,inhibition,"[14]; measured here: with cisplatin IC20, at 0.5 µM",49.8%
same,inhibition,"[14]; measured here: with cisplatin IC20, at 5 µM",99.8%
same,inhibition,"[14]; single agent, at 5 µM",99.7%
same,inhibition,[15]; at 0.5 µM,33.7% (inactive)
same,inhibition,"[15]; measured here: BGB combination, at 0.5 µM",25.2%
same,inhibition,"[15]; measured here: BGB combination, at 5 µM",62%
same,inhibition,"[15]; measured here: cisplatin combination, at 0.5 µM",26.3%
same,inhibition,"[15]; measured here: cisplatin combination, at 5 µM",66.1%
same,inhibition,[16]; at 0.5 µM,38.7% (inactive)
same,inhibition,"[16]; cisplatin combination, at 0.5 µM",58.9%
same,inhibition,"[16]; cisplatin combination, at 5 µM",102%
same,inhibition,"[16]; measured here: BGB IC40 combination 0.05 uM, at 0.05 µM",14.1%
same,inhibition,"[16]; single agent, at 5 µM",108%
same,inhibition,[17]; at 0.5 µM,32.4% (inactive)
same,inhibition,"[17]; cisplatin combo, at 5 µM",91.3%
same,inhibition,"[17]; measured here: BGB IC40 combination, at 0.05 µM",-15.7%
same,inhibition,"[17]; measured here: combination with cisplatin, at 0.5 µM",51.1%
same,inhibition,"[17]; single agent, at 5 µM",92.7%

# Source: PubChem BioAssay
